Bioassay records as filed in PubChem BioAssay.
Only some compounds are listed: those with a hit (about 4.1% of all), similar ones and a draw of the others.
aSyn UTR inh: MLPCN primary screen, SNCA 5' untranslated region; 300,000 tested, 0.82% active; alpha-synuclein 5'UTR reporter, inhibitor activity; inhibition, % (tested at 7.5 µM); in the data active = inhibition above about 60%; inconclusive = no clear call, values can overlap the other calls;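 also: H4 neuroglioblastoma cells stably carrying SNCA 5'UTR luciferase fusion; 0% = DMSO wells and 100% = positive control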
Bfl-1 A1 inh: caspase 3/7 activation in MEF A1-2A-BIM cells, primary screen, A1 inhibitor project, cell-based, luminescence, HTS | Caspase-Glo 3/7 luminescence, 3 h; percent of clofoctol response, vehicle zero | caspase activation, % (test concentration not listed) | 330,000 tested, 0.066% active | AID 2462, 2010;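 active = over half of replicate activation scores above 10%, or exactly half above 10 with the replicate mean above 10; inconclusive = replicate mean below 10 yet half the replicates above 10; inactive = over half of replicates below 10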
Mdm2-MdmX inh: inhibitors of human Mdm2-MdmX association, primary screen, cell-based, luminescence, split luciferase, SaOS-2, uHTS; inhibition, % at 8 µM; AID 485346, 2010; 330,000 tested, 3% active; SaOS-2 split-luciferase Mdm2/MdmX complementation;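 active = inhibition of at least 50% at 8 µM in the primary screen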
Target sequence (O15151 whole entry, looked up): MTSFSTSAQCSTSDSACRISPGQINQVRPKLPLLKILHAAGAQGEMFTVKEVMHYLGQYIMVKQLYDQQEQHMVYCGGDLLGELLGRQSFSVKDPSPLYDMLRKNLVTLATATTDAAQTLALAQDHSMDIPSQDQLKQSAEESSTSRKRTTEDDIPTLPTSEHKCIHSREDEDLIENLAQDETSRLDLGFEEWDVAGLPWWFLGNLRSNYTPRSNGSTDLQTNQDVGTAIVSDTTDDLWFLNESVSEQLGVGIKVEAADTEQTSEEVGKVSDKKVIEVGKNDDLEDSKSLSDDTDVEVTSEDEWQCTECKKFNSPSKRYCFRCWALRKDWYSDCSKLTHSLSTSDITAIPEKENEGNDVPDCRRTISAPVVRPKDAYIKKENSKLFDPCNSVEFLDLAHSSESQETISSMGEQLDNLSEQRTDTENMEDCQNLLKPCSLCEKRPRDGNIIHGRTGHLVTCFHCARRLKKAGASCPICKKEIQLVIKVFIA
Target sequence (Q00987 whole entry, looked up): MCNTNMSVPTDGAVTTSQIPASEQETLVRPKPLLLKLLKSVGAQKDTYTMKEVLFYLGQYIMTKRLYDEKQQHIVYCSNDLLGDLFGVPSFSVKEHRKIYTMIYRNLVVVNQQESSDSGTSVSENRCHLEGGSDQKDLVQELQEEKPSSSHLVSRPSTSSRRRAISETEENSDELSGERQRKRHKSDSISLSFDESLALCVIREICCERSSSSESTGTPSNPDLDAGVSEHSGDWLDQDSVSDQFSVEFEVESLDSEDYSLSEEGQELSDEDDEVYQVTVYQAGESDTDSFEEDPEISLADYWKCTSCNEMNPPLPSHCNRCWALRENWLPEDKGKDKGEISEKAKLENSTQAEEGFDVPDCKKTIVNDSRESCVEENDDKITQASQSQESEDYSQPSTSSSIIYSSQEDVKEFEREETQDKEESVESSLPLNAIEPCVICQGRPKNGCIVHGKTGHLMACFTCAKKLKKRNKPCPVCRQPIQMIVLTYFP
Beta cell apopt: inhibitors of cytokine-induced beta cell apoptosis, primary screen, luminescence. INS-1E cytokine-induced death, ATP luminescence, 48 h; percent of positive-control rescue, neutral wells zero. protection from apoptosis, % (no concentration beside the values). 300,000 tested, 0.8% active. AID 435005, 2010;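 active = Every replicate reaches about 75%, or at least half do and their mean reaches it too, limit read from the data; inconclusive = At least half of replicates reach the limit but their mean does not; inactive = Under half of replicates reach the limit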;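 also: 0% = cytokine-treated negative control wells and 100% = positive control rescue; higher means more ATP so stronger rescue from cytokine killing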
CSC inhib: cancer stem cell viability inhibitors, primary screen, luminescence. cancer stem cell-like cells viability. inhibition, % at 7.5 µM. 300,000 tested, 1.1% active. AID 2717, 2010; in the data active = inhibition above about 75%; inconclusive = no clear call, values can overlap the other calls; tested in HMLE shEcad cells
Mdm2 MdmX conf: Mdm2-MdmX complex disruptors, retested hits, confirmation, luminescence, single concentration. shares compounds with Mdm2-MdmX inh. Mdm2-MdmX binding, luminescent assay. inhibition, % at 8 µM. 10,000 tested, 55% active; in the data active = inhibition above about 40%
Full FLuc ctr: full-length luciferase signal inhibition, confirmation, counter-screen for Mdm2/MdmX interaction inhibitor project, cell-based, single concentration, SaOS-2. shares compounds with Mdm2-MdmX inh. SaOS-2 full-length luciferase counterscreen, luminescence. inhibition, % at 8 µM. 6,200 tested, 77% active;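 active = mean inhibition at 8 µM reaching about 37%, which flags the compound as non-specific, limit read from the data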;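 also: p53-null SaOS-2 cells with luciferase driven by a doxycycline-inducible promoter; compound on cells about two nights before reading with doxycycline added after day one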
An asterisk follows results filed as active; ? = inconclusive; / = no result given; ! = not active in a repeat.

SMILES	aSyn UTR inh	Bfl-1 A1 inh	Mdm2-MdmX inh	Beta cell apopt	CSC inhib	Mdm2 MdmX conf	Full FLuc ctr
Cc1cc(C)cc(NC(=O)CC2Oc3ccc(C)cc3NC2=O)c1 (stereo not given)	15.4	0.3	14.8	2.6	-4.1	/	/
Cc1ccc2nc(NCC(=O)O)nc(-c3ccccc3)c2c1	43.6	0.6	11.0	2.8	6.0	/	/
CC(=O)C(Cc1ccccc1)NC(=O)COc1ccc2c(c1)OCO2 (stereo not given)	/	-0.6	9.3	-12.9	5.9	/	/
Cc1ccc(C)c(S(=O)(=O)N2CCN(Cc3ccc(O)c4ncccc34)CC2)c1	73.9*	0.1	78.1*	87.2*	4.9	71.2*	36.5*
Cn1nnnc1Sc1ncnc2scc(-c3ccc([N+](=O)[O-])cc3)c12	/	?	98.9*	-7.0	73.1	99.5*	50.3*
Oc1ccc(CN2CCN(c3ccccc3)CC2)c2cccnc12	79.5*	0.9	78.3*	43.2	-6.3	65.5*	66.7*
Cc1ccccc1-c1nc(-c2cccnc2)no1	-226.6	-2.4	-39.4	-5.3	2.5	/	/
COc1ccccc1NC(=O)c1cc2c(CO)cnc(C)c2oc1=Nc1cc(OC)c(OC)c(OC)c1	0.5	-0.4	-10.8	4.2	12.4	/	/
O=C(CCl)NCc1cc(-c2ccc(Cl)cc2)no1	-65.3	-0.2	72.7*	-8.4	59.4	29.2	66.3*
Nc1cc(=O)[nH]c(=O)n1CCc1ccccc1	7.9	0.8	-25.6	-6.9	-8.1	/	/
Cc1cccc(C(C)C)c1NC(=O)C(C)OC(=O)Cc1n[nH]c(=O)c2ccccc12 (stereo not given)	7.9	1.8	21.4	3.0	-3.8	/	/
COc1ccc(NC(=O)CNC(=O)c2sc3ccccc3c2Cl)c(OC)c1	/	0.9	77.2*	-1.8	/	7.7	/
COc1ccc(OC)c(S(=O)(=O)NC2CCSc3ccccc32)c1 (stereo not given)	3.4	-0.7	12.8	-4.6	-5.8	/	/
Cc1cc(C)c(OCCCCNCc2ccccc2)c(Cl)c1	10.7	-0.2	51.4*	3.3	50.9	40.2*	67.9*
CC(=O)Nc1ccc(Nc2c([N+](=O)[O-])c(=O)n(-c3ccccc3)c3ccccc23)cc1	22.0	-0.9	60.9*	-1.3	6.4	12.7	/
CCCCn1c(N)c(N(CCOC)C(=O)c2ccc(S(=O)(=O)N3CCC(C)CC3)cc2)c(=O)[nH]c1=O	6.4	-0.2	3.9	-4.9	2.0	/	/
CCc1ccccc1OCC(=O)Nc1cc(S(=O)(=O)N2CCOCC2)ccc1N1CCCCC1	/	/	51.8*	/	/	41.0*	82.6*
CC(C)C[C@H]1CN=C(Nc2ccccc2)N1CC1CCCC1	-6.7	1.1	13.1	12.7	-4.2	/	/
COc1ccc(OC)c(-c2nnc3n2N=C(c2ccc(OC(F)F)c(OCC4CC4)c2)CS3)c1	/	-2.0	56.8*	-9.5	76.5*	55.2*	46.0*
O=C(Nc1ccc(Cl)c(Cl)c1)Nc1cc(S(=O)(=O)N2CCOCC2)ccc1N1CCCC1	25.5	0.1	53.2*	6.2	32.0	12.2	/
Cc1[nH]c2ccccc2c1/C=N/Nc1nc(Nc2ccc(F)cc2)nc(N2CCOCC2)n1	/	2.4	86.7*	4.1	69.2	40.0	100.9*
CCOc1cc(C)nc(NCc2ccccc2)n1	-32.9	0.9	-14.5	1.0	21.8	/	/
CC(C)c1ccc(Nc2nnc(SC3CCOC3=O)s2)cc1 (stereo not given)	-0.8	-0.2	52.2*	-8.8	-10.3	-3.2	/
Cc1onc(C(=O)N2CCC(Cc3ccccc3)CC2)c1[N+](=O)[O-]	-16.2	/	82.1*	/	/	5.6	/
C=CCc1cccc(/C=N/NC(=O)CNc2cccc3ccccc23)c1O	-6.4	0.0	71.2*	/	64.3	66.0*	38.9*
SMILES	aSyn UTR inh	Bfl-1 A1 inh	Mdm2-MdmX inh	Beta cell apopt	CSC inhib	Mdm2 MdmX conf	Full FLuc ctr
CCOc1ccc(C(=O)O/N=C(\N)c2ccccn2)cc1	61.6*	1.0	95.0*	-5.2	-18.6	86.2*	33.0
Cc1cc(Cl)cc(C)c1OCCOCCNCc1ccccc1	24.0	0.3	34.2	/	/	/	/
COc1cc(-c2nc3cnccn3c2Nc2ccccc2)ccc1O	24.0	-4.7	56.8*	-7.9	3.9	38.2	94.1*
Cc1cccc(C)c1NC(=O)C1CCN(S(C)(=O)=O)CC1	-10.2	-0.1	-14.7	-1.5	-13.1	/	/
COc1ccccc1N(C)S(=O)(=O)c1ccc(C(=O)N2CCCc3ccccc32)cc1	-1.4	-0.2	7.0	9.3	4.1	/	/
Cc1ccc(C(=O)N/C(=C\c2ccc(-c3cccc([N+](=O)[O-])c3)o2)C(=O)NCCCN(C)C)cc1	-16.4	0.3	38.9	6.9	11.7	/	/
Cc1ccc(C(=O)/C=C/Nc2ccccn2)cc1	75.3*	-10.1	54.9*	2.4	-0.8	38.0	/
O=c1cc(O)c2sc(Nc3ccc(Cl)c(F)c3)nc2[nH]1	-1.0	-0.4	71.6*	2.9	19.5	55.5*	44.8*
O=[N+]([O-])c1cc(Cl)cc(/C=N/Nc2nc3ccccc3s2)c1O	-77.7	0.5	79.7*	8.2	47.3	-0.9	/
COc1cc(-c2cc(-c3ccc(F)cc3)nc(N)c2C#N)ccc1O	42.3	0.8	71.3*	-0.7	/	52.0*	55.9*
C[C@@]12C(=O)Nc3ccccc3C(=O)N1[C@H]1c3cc(Cl)ccc3OC[C@@H]1[C@@H]2c1ccccc1	/	-0.2	47.6	-2.1	/	/	/
COc1cccc(CNC(=O)CCc2ccc(OC)c(OC)c2)c1	3.0	-1.4	5.8	-7.2	-8.0	/	/
Cn1c(-c2cccc([N+](=O)[O-])c2)cnc1NCc1cccc(F)c1	-4.1	0.1	7.5	-3.7	5.0	/	/
Cc1cnc(C(=O)NNC(=O)c2ccc(Br)cc2)cn1	25.0	-0.1	60.8*	13.5	12.1	34.8	69.3*
COc1cccc(NC(=S)N(CCCN2CCCC2)Cc2cccn2Cc2ccc(Cl)cc2)c1	-9.0	0.3	56.4*	4.4	34.8	23.1	/
CC(=O)Nc1ccc(/C(C)=N/NC(=O)c2ccccc2Cl)cc1	-40.2	-0.2	-30.4	-5.4	-7.0	/	/
